Test results reported in PubChem BioAssay AID1159580 (chemical genetic matrix, 2015).
In all, about 5,500 compounds went through this assay and about 2,000 (36%) were called active. About 18% were inconclusive and are not listed. No stated cut-off is given here; in the data, active means normalized growth mostly below about 0.91 (no sharp cut-off); inconclusive means no clear call, values can overlap the other calls; inactive means mostly above about 0.92. The list shows a part of the results.

Assay: chemical genetic growth profiling, strain panel (AID 1159580);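 further: tested at 20 µM; growth read once vehicle control cultures reached saturation at 30 °C; 1 = growth at the plate median or of vehicle wells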
Conditions: S. cerevisiae deletion strains, growth OD

Measured: normalized growth

Nc1nc2ccc(Cl)cc2c2nc(-c3ccco3)nn12
active: locus YAL040C, strain CLN3, stronger effect = lower value 0.734 | locus YER002W, strain NOP16, stronger effect = lower value 0.74 | locus YNL128W, strain TEP1, stronger effect = lower value 0.632 | locus YNL175C, strain NOP13, stronger effect = lower value 0.664 | locus YNL197C, strain WHI3, stronger effect = lower value 0.81 | locus YNL224C, strain SQS1, stronger effect = lower value 0.729 | locus YOR083W, strain WHI5 (second series), stronger effect = lower value 0.473
inactive: locus YCL061C, strain MRC1 (second series), stronger effect = lower value 0.988 | locus YDR363W, strain ESC2, stronger effect = lower value 0.926 | locus YMR307W, strain GAS1, stronger effect = lower value 0.969 | locus YPL055C, strain LGE1, stronger effect = lower value 0.909
